# According to PubChem BioAssay (NCI):
# “And” between values parts separate entries of the source, which are not always exact repeats. Equal entries are not always repeated. The panel holds about 79,000 compounds, 15% with a hit somewhere; the sample as a whole holds those more often. A number with no mark means an inactive call. The source made the active and inactive calls. Rule as the data show it: active = growth inhibition above about 70%; inactive = the rest.
# Assay: NCI Yeast Anticancer Drug Screen. Data for the bub3 strain (AID 167)
# Conditions: S. cerevisiae bub3 mutant strain, at 50.0 µM, stronger effect = higher value
# How it was run: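 Compounds were applied to a genetically altered yeast strain carrying a cell-cycle control defect. Growth inhibition was scored against vehicle-treated controls.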
row,SMILES,growth inhibition [%]
1,C[C@]12C=CC(=O)C=C1CC[C@@H]1[C@@H]2C(=O)C[C@]2(C)C(=O)CC[C@@H]12,-4.4
2,O=C1C2CCN(CC2)C1(CO)CO,-30.4
3,O=P(c1ccccc1)(c1ccccc1)c1ccccc1.O=P(c1ccccc1)(c1ccccc1)c1ccccc1.O=P(c1ccccc1)(c1ccccc1)c1ccccc1.O=P(c1ccccc1)(c1ccccc1)c1ccccc1.[Co+2].[O-][Cl+3]([O-])([O-])O,13.8
4,COc1cc2c(c(Oc3ccc(C)cc3)c1)CN(C)CC2,63.6
5,CC(C)(C)C1COP(=S)(C(C)(C)C)OC1 (stereo not drawn),-0.5
6,N#CCCCl,-1.65
7,NNC(=O)NC(=O)NN,-0.15
8,Cc1ccccc1N,-1.55
9,CC(C)(C)C1(C)CN(N=O)C(=O)O1 (stereo not drawn),5.85
10,NC(CCCCCP(=O)(O)O)C(=O)O (stereo not drawn),-17.4
11,O=C(NCCc1ccc([N+](=O)[O-])cc1)c1ccc(S(=O)(=O)F)cc1,19.4
12,CC(NC1=NCCO1)c1ccccc1Cl (stereo not drawn),-12.9
13,O=C(/C=C/c1ccccc1)Nc1ccc(Cl)cc1C(=O)c1ccccc1,40.4
14,Cc1ccc(NC(=O)C(Cl)(Cl)Cl)cc1Cl,25.2
15,CC1=NCCN=C(C)C1[N+](=O)[O-],2.65
16,O=C(O)CCCC1CCCCC1.[Ni],-10.8
17,CCN1C(=O)C(=Cc2ccc(-c3ccccc3)cc2)C(=O)N(CC)C1=S,15.4
18,O=C(O)C1C2C=Cc3ccccc3C21 (stereo not drawn),-6.2
19,C#CCOC(=O)C=[N+]=[N-],3.85
20,COc1ccccc1CC(C)N (stereo not drawn),16.1
21,CCNC(=O)CCl,-0.9
22,O=C(Cc1c[nH]c2ccccc12)N/N=C\c1ccc(N(CCCl)CCCl)cc1,-5.65
23,CCN(CC)C(=S)SCc1ccccc1OC(=O)NC,33.1

# Assay: NCI Yeast Anticancer Drug Screen. Data for the mlh1 rad18 strain (AID 175)
# Conditions: S. cerevisiae mlh1 rad18 strain growth inhibition; at 50.0 µM; stronger effect = higher value
# How it was run: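 Vehicle-treated cultures served as the reference for growth inhibition in a yeast strain carrying DNA damage repair alterations exposed to each compound.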
row,SMILES,growth inhibition
1,CC1(C)[C@@H]2CC[C@@]1(C)CN(CCC[N+](C)(C)C)C2,-2.35%
2,CCC1(O)CC(O)c2c(O)c3c(c(O)c2C1C(=O)OC)C(=O)c1cccc(O)c1C3=O (stereo not drawn),36.8%
3,COC(=O)C1C2CCCN2OC1(C)CO (stereo not drawn),2.1%
4,CCC[CH2][Sn]([Br])([CH2]CCC)[CH2]CCC,97.3% (active)
5,Cc1ccc2ccccc2c1,-7.35%
6,CN1CN(c2ccccc2)C2(CCN(CC(C)(c3ccc(F)cc3)C3OCCCO3)CC2)C1=O (stereo not drawn),8.95%
7,C[P+](C)(C)C,-26.9% and -6.85%
8,C/C=C/C1(CCCC)C(=O)NC(=O)NC1=O,-20.8%
9,CCOC(=O)C(Cc1ccc(N(CCCl)CCCl)cc1)NC(=O)C(N)CO (stereo not drawn),7.5%
10,CC(COC(=O)NCc1ccccc1)OC(N)=O (stereo not drawn),-11.4%
11,CS/C([S-])=N/N=C(C)C.CS/C([S-])=N/N=C(C)C.[Pt+2],-9.9%
12,O=c1[nH]cc(N=Cc2ccccc2Cl)c(=O)[nH]1.[Cl][Pt][Cl],-9.05%
13,[Mn+3].[O-][Cl+3]([O-])([O-])O.[O-]c1ccccc1C=NCCN1CC1.[O-]c1ccccc1C=NCCN1CC1,84.2% (active)
14,CN1C[C@H]2[C@@H](C1=O)[C@H](c1ccccc1)ON2C,-1.85%
15,O=C(O)COc1nc(Cl)c(Cl)cc1Cl,1.15%
16,CCCCOc1ccc([As](=O)(O)O)cc1,5.65%
17,CC1=CC(=O)NP(=O)(Oc2ccc(C)cc2)N1 (stereo not drawn),-4.4%
18,C[C@]12C=CC(=O)C=C1CC[C@@H]1[C@@H]2C(=O)C[C@]2(C)C(=O)CC[C@@H]12,4.95%
19,O=C1C2CCN(CC2)C1(CO)CO,-20.2%
20,O=P(c1ccccc1)(c1ccccc1)c1ccccc1.O=P(c1ccccc1)(c1ccccc1)c1ccccc1.O=P(c1ccccc1)(c1ccccc1)c1ccccc1.O=P(c1ccccc1)(c1ccccc1)c1ccccc1.[Co+2].[O-][Cl+3]([O-])([O-])O,16.3%

row,SMILES,growth inhibition
1,COc1cc2c(c(Oc3ccc(C)cc3)c1)CN(C)CC2,58.8%
2,CC(C)(C)C1COP(=S)(C(C)(C)C)OC1 (stereo not drawn),-5.15%
3,N#CCCCl,-19.8%
4,NNC(=O)NC(=O)NN,9.6%
5,Cc1ccccc1N,4.4%
6,CC(C)(C)C1(C)CN(N=O)C(=O)O1 (stereo not drawn),-15.5%
7,NC(CCCCCP(=O)(O)O)C(=O)O (stereo not drawn),-37.5%
8,O=C(NCCc1ccc([N+](=O)[O-])cc1)c1ccc(S(=O)(=O)F)cc1,8.05%
9,CC(NC1=NCCO1)c1ccccc1Cl (stereo not drawn),-48%
10,O=C(/C=C/c1ccccc1)Nc1ccc(Cl)cc1C(=O)c1ccccc1,20.4%
11,Cc1ccc(NC(=O)C(Cl)(Cl)Cl)cc1Cl,14.8%
12,CC1=NCCN=C(C)C1[N+](=O)[O-],24.3%
13,O=C(O)CCCC1CCCCC1.[Ni],-18.6%
14,CCN1C(=O)C(=Cc2ccc(-c3ccccc3)cc2)C(=O)N(CC)C1=S,20.4%
15,O=C(O)C1C2C=Cc3ccccc3C21 (stereo not drawn),6.45%
16,C#CCOC(=O)C=[N+]=[N-],-2.1%
17,COc1ccccc1CC(C)N (stereo not drawn),16.3%
18,CCNC(=O)CCl,10.4%
19,O=C(Cc1c[nH]c2ccccc12)N/N=C\c1ccc(N(CCCl)CCCl)cc1,4.55%
20,CCN(CC)C(=S)SCc1ccccc1OC(=O)NC,-5.95%
